Data as given in PubChem BioAssay (NCATS).
“And” between values parts separate entries of the source, which are not always exact repeats. Equal values may be shown once. Values without a mark were called inactive. Inconclusive results are not listed. Entries that show only a call come without a potency. The source made the active and inactive calls. Unless noted, calls come from the whole dose curve; as a rule, active = well fitted curve in the direction sought with a large enough effect; inconclusive = small, poorly fitted or top-dose-only effect, or another doubt; inactive = no such curve, though single readings can be large; an effect the other way counts as inactive or inconclusive.

Tests used:
[1] = qHTS assay for small molecule disruptors of the mitochondrial membrane potential - 5 hr assay (AID 651755; calls by dose curve; note: nearly all actives have a fitted effect of over 40% in size)
Outline: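 Membrane-potential dye readout: red aggregate (540 ex/590 em) versus green monomer (490 ex/535 em) fluorescence after 30 min dye loading, following 5 hr compound exposure at 37C of overnight-plated HepG2 cells.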

[2] = biological target: Tumor necrosis factor (Homo sapiens) (UniProt P01375); assay: qHTS assay to identify small molecules that stimulate Tumor Necrosis Factor-alpha (TNF-alpha) secretion (AID 651757; active = well fitted curve in the direction sought with a large enough effect in the signal ratio; the % refers to the signal ratio)
Outline: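 Secreted TNF-alpha quantified by TR-FRET sandwich of two labeled anti-TNF-alpha antibodies, incubated 3 hr at room temperature. Preceded by 17 hr, 37 C compound treatment of THP-1 cells at 3000 cells/well.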

[3] = qHTS assay to identify small molecules that stimulate interleukin-8 (IL-8) secretion (AID 651758; active = well fitted activation curve with a large enough effect in the signal ratio; the % refers to the signal ratio; note: potency is the fitted concentration of half-maximal effect)
Outline: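 Secreted IL-8 measured homogeneously by TR-FRET (two labelled anti-IL-8 antibodies, 1-3 h at room temperature) after a 16 h, 37 C compound treatment of THP-1 cells at 2000 cells/well.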

[4] = qHTS assay for environmental chemicals that activate the Aryl hydrocarbon Receptor (AhR) signaling pathway (AID 651777); conditions: 1A2-DRE human hepatoma cells, luciferase, 24 h; activation: hits give high values; note: nearly all actives have a fitted effect of over 15% in size
Outline: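 Measured luciferase activity, read 30 min after One-Glo addition at room temperature, from human hepatoma cells bearing a dioxin response element–CYP1A2 promoter reporter and exposed to compound for 24 hr at 37 C.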

[5] = biological target: Peroxisome proliferator-activated receptor alpha (Homo sapiens) (UniProt Q07869); assay: qHTS assay for small molecule agonists of the peroxisome proliferator-activated receptor alpha (PPARalpha) signaling pathway (AID 651778); conditions: PathHunter PPARalpha complementation, chemiluminescence, 6 h; hits give high values
Outline: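 Chemiluminescence from complemented enzyme reported PPARalpha activation in cells after 6 hr of compound treatment at 37 C. The detection reagent was incubated for 60 min at room temperature, and compounds were scored as agonists.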

[6] = biological target: Nuclear receptor ROR-gamma (Homo sapiens) (UniProt P51449); assay: qHTS assay for small molecule antagonists of the retinoid-related orphan receptor gamma (ROR-gamma) signaling pathway (AID 651802);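 note: CHO cells with doxycycline-induced ROR-gamma expression; luciferase reporter luminescence driven by ROR response element; series mostly up to about 92 µM; nearly all actives have a fitted effect of over 60% in size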
Outline: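 Luminescence (One-Glo, 30 min RT) measured 16 h after compound addition and doxycycline induction at 37C. Reporter: RORE-luciferase under TET-inducible ROR-gamma in CHO cells.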

[7] = qHTS assay for small molecule agonists of the antioxidant response element (ARE) signaling pathway measured by Nrf2-dependant transcriptional activity (AID 720636; active = well fitted curve in the direction sought with a large enough effect in the repeat runs; an effect the other way counts as inactive or inconclusive;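 note: HepG2 cells with an ARE-driven luciferase reporter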)
Outline: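 In HepG2 cells engineered with an Nrf2-responsive luciferase gene, ARE induction was quantified as luminescence after 16 hr compound treatment at 37 C.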

[8] = qHTS assay for small molecule agonists of the antioxidant response element (ARE) signaling pathway measured by Nrf2-dependant transcriptional activity - cell viability counter screen (AID 720653; active = well fitted curve in the direction sought with a large enough effect in the repeat runs; an effect the other way counts as inactive or inconclusive); conditions: ARE-bla HepG2 viability, CellTiter-Glo ATP luminescence, 16 h; hits give low values
Outline: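 Cytotoxicity counter screen: intracellular ATP quantified by CellTiter-Glo luminescence in the same ARE-bla HepG2 plates, after 16 h compound exposure and a 2 h beta-lactamase substrate step.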

[9] = qHTS assay for cell viability of HEK293 cells (AID 743288); conditions: ATP luminescence (CellTiter-Glo), 18 h, hits give low values; note: nearly all actives have a fitted effect of over 50% in size
Outline: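 Viable-cell counts were inferred from luciferase-based ATP content in HEK293 cells seeded at 2,000/well, pre-incubated ≥5 h, then dosed with DMSO-solubilised compounds for 18 h at 37 C.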

[10] = qHTS assay for small molecule antagonists of the retinoid-related orphan receptor gamma (ROR-gamma) signaling pathway - cell viability counter screen (AID 720652; active = well fitted curve in the direction sought with a large enough effect in the repeat runs; an effect the other way counts as inactive or inconclusive;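 note: compound exposure lasted 16 hr before ATP read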; note: potency is the fitted concentration of half-maximal effect)
Outline: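 Cytotoxicity counter screen: intracellular ATP (CellTiter-Glo luminescence) measured in the doxycycline-induced CHO RORE-luciferase reporter line after 16 hr compound exposure at 37 C, 5% CO2.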

Chain of Peroxisome proliferator-activated receptor alpha (Homo sapiens) (Q07869 whole entry, looked up): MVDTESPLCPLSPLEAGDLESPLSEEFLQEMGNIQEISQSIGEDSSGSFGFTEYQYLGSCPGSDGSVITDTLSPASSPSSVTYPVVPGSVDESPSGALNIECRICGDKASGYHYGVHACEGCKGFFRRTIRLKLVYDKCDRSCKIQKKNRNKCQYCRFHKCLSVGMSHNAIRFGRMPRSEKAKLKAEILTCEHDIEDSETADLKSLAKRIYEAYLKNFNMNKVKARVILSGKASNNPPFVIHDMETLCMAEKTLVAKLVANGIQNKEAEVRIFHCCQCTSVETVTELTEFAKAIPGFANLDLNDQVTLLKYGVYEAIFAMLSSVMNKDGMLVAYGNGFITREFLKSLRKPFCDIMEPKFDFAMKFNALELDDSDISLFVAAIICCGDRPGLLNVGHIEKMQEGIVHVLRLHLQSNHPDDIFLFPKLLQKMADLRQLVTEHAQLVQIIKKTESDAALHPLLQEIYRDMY
Chain of Nuclear receptor ROR-gamma (Homo sapiens) (P51449 whole entry, looked up): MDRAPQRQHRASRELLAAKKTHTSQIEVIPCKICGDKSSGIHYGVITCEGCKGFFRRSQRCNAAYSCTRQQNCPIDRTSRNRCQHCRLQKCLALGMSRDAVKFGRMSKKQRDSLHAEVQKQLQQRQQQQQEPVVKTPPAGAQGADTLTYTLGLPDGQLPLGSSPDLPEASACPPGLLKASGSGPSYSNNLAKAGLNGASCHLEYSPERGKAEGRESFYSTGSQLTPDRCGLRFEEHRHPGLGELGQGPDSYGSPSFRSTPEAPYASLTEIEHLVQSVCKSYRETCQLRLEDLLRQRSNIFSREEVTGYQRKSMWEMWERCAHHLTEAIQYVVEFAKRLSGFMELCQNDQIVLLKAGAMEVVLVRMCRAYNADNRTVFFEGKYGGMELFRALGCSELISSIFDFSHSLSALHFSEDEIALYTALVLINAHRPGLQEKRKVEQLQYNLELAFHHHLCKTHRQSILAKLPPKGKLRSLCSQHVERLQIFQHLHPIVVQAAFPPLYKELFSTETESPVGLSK
Chain of Tumor necrosis factor (Homo sapiens) (P01375 whole entry, looked up): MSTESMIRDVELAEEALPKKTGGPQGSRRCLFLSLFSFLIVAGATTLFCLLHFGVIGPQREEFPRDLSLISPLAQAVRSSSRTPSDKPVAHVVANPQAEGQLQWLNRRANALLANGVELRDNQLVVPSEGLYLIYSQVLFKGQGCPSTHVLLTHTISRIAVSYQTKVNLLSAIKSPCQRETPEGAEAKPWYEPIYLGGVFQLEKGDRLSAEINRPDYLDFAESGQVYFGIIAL

Structure (SMILES)	Potency [1]	Potency [2]	Potency [3]	activation [4]	max response [5]	Potency [6]	outcome [7]	max response [8]	max response [9]	Potency [10]
CCCOCC(C)OCC(C)O (stereo unspecified)	inactive	inactive	inactive	-2.16%	-1.53%	inactive	inactive	-10.5%	-8.35%	
CCCCCNCCCCC	inactive	inactive	inactive	0.294% and -0.372%	-4.45% and 0.112%	inactive	inactive	-0.347% and -3.31%	0.935% and 1.64%	
CC(=O)Nc1ccccc1C	inactive	inactive	inactive	-0.35%	-1.36%		inactive	-6.99%	-9.82%	
Cc1ccc(N(C)C)cc1	inactive	inactive	inactive	6.07%	2.84%		inactive	-14.6%	-14.6%	inactive
CC1=C(/C=C/C(C)=C/C=C/C(C)=C\C=O)C(C)(C)CCC1	inactive	inactive	0.422 µM (active)	6.53%	1.33%				-22%	26.6 µM (active)
C=C(C)C(=O)OCC(C)O (stereo unspecified)	inactive	inactive	inactive	0.365%		inactive	inactive	7.34%	-4.55%	inactive
C=C(C)C(=O)OCCCCCCCCCC	inactive	inactive	inactive	-0.81%		inactive	inactive	-0.733%	-5.31%	
Cc1ccc(CO)cc1	inactive	inactive	inactive	-1.15%	4.64%	inactive	inactive		9.52%	inactive
O=C1CCCCC1	inactive	inactive	inactive	-0.681%	-2.26%	inactive	inactive	5.45%	-3.35%	
Cc1ccccc1C=O	inactive	inactive	inactive	-0.786%	-2.49%	inactive	inactive		5.96%	inactive
CC(C)N(C)C	inactive	inactive	inactive		-5.48%	inactive	inactive	2.26%	6.47%	inactive
Cc1ccc2ccccc2c1[N+](=O)[O-]	inactive	inactive	inactive	1.24%	5.72%	inactive	inactive	14.1%	1.17%	
Cc1cc(C(=O)O)ccc1[N+](=O)[O-]	inactive	inactive	inactive	1.35%	-0.276%		inactive	-1.45%	-12%	inactive
Cc1cc(C)cc([N+](=O)[O-])c1	inactive	inactive	inactive		-0.421%	inactive	inactive	-11.8%	1.12%	inactive
c1ccc2c(c1)Oc1ccccc1S2	inactive	inactive	inactive		-0.0488%	inactive	inactive	6.9%	0.655%	inactive
Cc1ccc(C(C)(C)C)cc1	inactive	inactive	inactive	-0.334%	3.18%	inactive	inactive	-0.19%	1.5%	
O=C(O)c1cccc(Cl)c1Cl	inactive	inactive		-1.06%	-2.92%	inactive	inactive	3.31%	6.72%	inactive
COc1ccccc1[N+](=O)[O-]	inactive	inactive		0.316% and 0.0004%	-1.42% and -1.21%	inactive	inactive	-18.6% and -4.26%	-1.85% and -1.91%	inactive
CN(C)CCCNCCCN	inactive	inactive		0.0352%	-2.56%	inactive	inactive	-2.03%	-0.667%	inactive
O=C(Cl)c1cccc([N+](=O)[O-])c1	inactive	inactive	inactive		-2.24%	inactive	inactive		-15.1%	inactive
Clc1cc(Cl)cc(Cl)c1	inactive	inactive	inactive		0.786%		inactive	-5.36%	-3.91%	inactive
CCCCOCCOCCSC#N	inactive	inactive		-0.297%	0.043%	inactive	inactive	-6.26%	5.15%	inactive
CCCCCCCN	inactive	inactive		-0.576%	-4.9%	inactive	inactive	-1.43%	9.44%	inactive
